Source: PubChem BioAssay (Tox21)
Inconclusive results are not listed. Where a call stands in place of a potency, no number is given. Some structures have more than one record in an assay (separate samples or runs), and their calls can disagree. Unmarked numbers belong to inactive results. The source made the active and inactive calls. Unless noted, the call rests on the fitted dose curve; in most records, active means well fitted curve in the direction sought with a large enough effect in the repeat runs; inconclusive means weak or mixed curves; inactive means no such curve, though single readings can be large; an effect the other way counts as inactive or inconclusive.

Columns and labels:
[1] = qHTS assay to identify aromatase inhibitors - cell viability counter screen (AID 743084);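 further: cells stimulated with testosterone during compound exposure; nearly all actives have a fitted effect of over 55% in size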
[2] = biological target: Aryl hydrocarbon receptor (Homo sapiens) (UniProt P35869); experiment: qHTS assay to identify small molecule that activate the aryl hydrocarbon receptor (AhR) signaling pathway (AID 743085);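 further: HG2L7.5c1 human HepG2 liver cells with stably integrated DRE-driven firefly reporter; series mostly up to about 70 µM; nearly all actives have a fitted effect of over 15% in size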
Aryl hydrocarbon receptor (Homo sapiens), sequence (P35869 whole entry, looked up): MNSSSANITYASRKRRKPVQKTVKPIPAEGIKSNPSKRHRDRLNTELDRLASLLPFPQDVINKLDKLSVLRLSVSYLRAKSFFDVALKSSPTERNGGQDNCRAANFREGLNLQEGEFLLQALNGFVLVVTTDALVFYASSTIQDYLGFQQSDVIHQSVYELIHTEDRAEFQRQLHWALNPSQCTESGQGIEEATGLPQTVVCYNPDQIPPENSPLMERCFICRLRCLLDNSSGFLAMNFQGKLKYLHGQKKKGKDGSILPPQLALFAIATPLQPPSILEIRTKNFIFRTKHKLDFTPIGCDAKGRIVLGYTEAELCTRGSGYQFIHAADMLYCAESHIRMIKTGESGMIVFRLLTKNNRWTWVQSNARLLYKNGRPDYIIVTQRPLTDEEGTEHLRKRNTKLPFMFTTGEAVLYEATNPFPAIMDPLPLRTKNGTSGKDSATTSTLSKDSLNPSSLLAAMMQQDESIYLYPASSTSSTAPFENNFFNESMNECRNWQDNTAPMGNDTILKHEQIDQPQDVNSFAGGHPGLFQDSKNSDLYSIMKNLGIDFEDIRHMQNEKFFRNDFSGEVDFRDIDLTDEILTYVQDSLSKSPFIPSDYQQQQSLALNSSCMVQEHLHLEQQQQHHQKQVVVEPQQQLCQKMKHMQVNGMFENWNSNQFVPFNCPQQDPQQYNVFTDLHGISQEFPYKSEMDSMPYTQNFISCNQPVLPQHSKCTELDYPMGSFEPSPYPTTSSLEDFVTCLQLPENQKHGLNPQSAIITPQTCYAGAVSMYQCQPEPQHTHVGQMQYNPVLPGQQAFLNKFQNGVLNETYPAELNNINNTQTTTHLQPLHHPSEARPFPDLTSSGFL
Procedure, shortened: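 Compounds were tested in HepG2 hepatocellular carcinoma cells harbouring a stably integrated luciferase gene under control of 20 DREs. Increased reporter signal after 24 h treatment at 37C was taken as AhR activation.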

[3] = qHTS assay to identify small molecule that activate the aryl hydrocarbon receptor (AhR) signaling pathway - cell viability counter screen (AID 743086);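 further: HepG2 liver cells carrying the AhR DRE luciferase reporter; series mostly up to about 70 µM; nearly all actives have a fitted effect of over 45% in size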
Procedure, shortened: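 HepG2-AhR-luc (HG2L7.5c1) cells, 4000/well, were preincubated 5 h at 37C, exposed to compound in qHTS format for 24 hr at 37C, then given CellTiter-Fluor for 30 min; viability was read as fluorescence in the reporter wells.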

[4] = qHTS assay to identify small molecule antagonists of the peroxisome proliferator-activated receptor gamma (PPARg) signaling pathway - cell viability counter screen (AID 743194); conditions: Potency: co-treated with 50 nM rosiglitazone unless noted; further: nearly all actives have a fitted effect of over 55% in size
Procedure, shortened: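 PPARg-UAS-bla HEK293H cells were plated, rested 5 h at 37 C, then treated with compounds plus rosiglitazone (50 nM final) for 17 h at 37 C; viability was then read by CellTiter-Glo luminescence after 30 min at room temperature.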

[5] = qHTS assay for small molecule agonists of the antioxidant response element (ARE) signaling pathway (AID 743202; active means well fitted activation curve with a large enough effect in the signal ratio in the repeat runs, not every such curve was filed as active; the % refers to the signal ratio)
Procedure, shortened: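 Following a 16 h, 37 C exposure of reporter HepG2 cells (ARE-driven beta-lactamase, 2,000 cells/well) to compounds, FRET substrate was applied for 2 h at room temperature and fluorescence intensity recorded.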

[6] = qHTS assay for small molecule agonists of the antioxidant response element (ARE) signaling pathway - cell viability counter screen (AID 743203; calls by dose curve; further: nearly all actives have a fitted effect of over 55% in size)
Procedure, shortened: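 Viability counter screen: CellTiter-Glo luminescence, read after 30 min at room temperature, in ARE-bla HepG2 wells. Compound exposure lasted 16 h at 37C/5% CO2, following a 5 h pre-incubation of the cells after plating.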

[7] = qHTS assay for small molecule activators of the heat shock response signaling pathway - cell viability counter screen (AID 743209); further: nearly all actives have a fitted effect of over 50% in size
Procedure, shortened: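 Cytotoxicity counter screen run in the same wells as the heat-shock bla reporter assay: HeLa HSE-bla cells, 5 h compound exposure at 37 C, viability read by CellTiter-Glo luminescence.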

[8] = qHTS assay to identify small molecule agonists of the peroxisome proliferator-activated receptor delta (PPARd) signaling pathway - cell viability counter screen (AID 743211); further: nearly all actives have a fitted effect of over 55% in size
Procedure, shortened: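 Counter screen for cytotoxicity run in parallel with the PPARd reporter screen. Beta-lactamase reporter HEK293H cells exposed to compounds 17 h; ATP-based CellTiter-Glo luminescence quantified viability.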

[9] = qHTS assay to identify small molecule antagonists of the peroxisome proliferator-activated receptor delta (PPARd) signaling pathway - cell viability counter screen (AID 743213); further: nearly all actives have a fitted effect of over 50% in size
Procedure, shortened: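 In this counter screen, HEK293H cells carrying a UAS-beta-lactamase reporter are co-treated with test compounds and 300 nM L165041 (final) for 17 h at 37 C; cell viability is quantified by CellTiter-Glo luminescence.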

[10] = qHTS assay to identify small molecule agonists of the farnesoid-X-receptor (FXR) signaling pathway - cell viability counter screen (AID 743218); further: nearly all actives have a fitted effect of over 45% in size
Procedure, shortened: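 Viability counter screen in the same wells: CellTiter-Glo luminescence, 30 min room-temperature incubation, measured after the beta-lactamase read. Cells were GeneBLAzer FXR-UAS-bla HEK 293T, compound-treated 16 h at 37C.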

[11] = qHTS assay to identify small molecule antagonists of the farnesoid-X-receptor (FXR) signaling pathway - cell viability counter screen (AID 743221; active means well fitted cell-killing curve with a large enough effect in the repeat runs, not every such curve was filed as active; further: nearly all actives have a fitted effect of over 50% in size)
Procedure, shortened: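 Multiplexed counter screen: viability of FXR-bla HEK 293T cells under agonist stimulation by chenodeoxycholic acid (50 uM, final) and test compound for 16 h at 37 C, measured by CellTiter-Glo luminescence in the reporter wells.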

[12] = biological target: Vitamin D3 receptor (Homo sapiens) (UniProt P11473); experiment: qHTS assay to identify small molecule agonists of the vitamin D receptor (VDR) signaling pathway (AID 743222; calls by dose curve)
Vitamin D3 receptor (Homo sapiens), sequence (P11473 whole entry, looked up): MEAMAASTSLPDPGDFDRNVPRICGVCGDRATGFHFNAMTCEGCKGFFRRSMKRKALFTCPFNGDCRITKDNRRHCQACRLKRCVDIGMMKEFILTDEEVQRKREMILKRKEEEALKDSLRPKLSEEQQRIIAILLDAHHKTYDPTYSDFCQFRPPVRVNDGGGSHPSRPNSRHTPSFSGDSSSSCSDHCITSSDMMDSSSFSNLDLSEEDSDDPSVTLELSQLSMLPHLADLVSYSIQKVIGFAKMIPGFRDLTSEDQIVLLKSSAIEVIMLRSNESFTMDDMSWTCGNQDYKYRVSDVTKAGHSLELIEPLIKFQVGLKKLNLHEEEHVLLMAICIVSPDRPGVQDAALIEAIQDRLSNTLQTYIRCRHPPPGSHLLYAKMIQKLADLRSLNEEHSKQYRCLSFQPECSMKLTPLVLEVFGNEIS
Procedure, shortened: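 Agonist mode, beta-lactamase reporter: fluorescence from LiveBLAzer B/G FRET substrate (2 h, room temperature) read after 16 h compound treatment at 37 C of VDR-bla cells, which were pre-incubated 4 h after seeding.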

[13] = biological target: Vitamin D3 receptor (Homo sapiens) (UniProt P11473); experiment: qHTS assay to identify small molecule antagonists of the vitamin D receptor (VDR) signaling pathway (AID 743223; active means well fitted inhibition curve with a large enough effect in the signal ratio in the repeat runs, not every such curve was filed as active; the % refers to the signal ratio)
Procedure, shortened: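 Cells carrying a VDR-driven beta-lactamase reporter (VDR-bla) were co-treated with compound and 3 nM final 1alpha,25-dihydroxyvitamin D3 for 16 h at 37C; reporter activity was measured as FRET substrate fluorescence after 2 h at room temperature.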

[14] = biological target: Peroxisome proliferator-activated receptor gamma (Homo sapiens) (UniProt P37231); experiment: qHTS assay to identify small molecule agonists of the peroxisome proliferator-activated receptor gamma (PPARg) signaling pathway (AID 743094; active means well fitted activation curve with a large enough effect in the signal ratio in the repeat runs, not every such curve was filed as active; the % refers to the signal ratio; further: potency means the concentration at half of the fitted maximal effect)
Peroxisome proliferator-activated receptor gamma (Homo sapiens), sequence (P37231 whole entry, looked up): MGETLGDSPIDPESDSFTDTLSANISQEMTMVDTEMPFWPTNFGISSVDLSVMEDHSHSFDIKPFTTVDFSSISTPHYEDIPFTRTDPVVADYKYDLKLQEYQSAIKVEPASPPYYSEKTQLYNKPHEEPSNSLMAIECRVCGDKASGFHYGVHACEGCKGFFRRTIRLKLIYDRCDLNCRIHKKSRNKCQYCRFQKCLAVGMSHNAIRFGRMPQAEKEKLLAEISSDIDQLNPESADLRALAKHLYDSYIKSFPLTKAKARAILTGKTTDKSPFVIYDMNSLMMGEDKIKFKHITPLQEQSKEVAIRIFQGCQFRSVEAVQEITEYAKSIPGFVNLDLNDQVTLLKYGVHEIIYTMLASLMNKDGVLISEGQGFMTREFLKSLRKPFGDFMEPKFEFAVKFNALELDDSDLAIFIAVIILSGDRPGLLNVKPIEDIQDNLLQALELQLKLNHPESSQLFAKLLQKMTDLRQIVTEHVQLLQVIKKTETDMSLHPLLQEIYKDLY
Procedure, shortened: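 Agonist activity was taken from a beta-lactamase reporter (FRET substrate, 1 h at room temperature) in HEK293H cells carrying a PPARg UAS-bla construct. Compounds in DMSO were incubated 17 h at 37C after a 5 h cell pre-incubation.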

[15] = biological target: Peroxisome proliferator-activated receptor gamma (Homo sapiens) (UniProt P37231); experiment: qHTS assay to identify small molecule antagonists of the peroxisome proliferator-activated receptor gamma (PPARg) signaling pathway (AID 743191; calls by dose curve; further: series mostly up to about 63 µM; nearly all actives have a fitted effect of over 30% in size)
Procedure, shortened: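 GeneBLAzer PPARg UAS-bla HEK293H cells carrying a UAS-driven beta-lactamase reporter were plated at 3000 cells/well, preincubated 5 h at 37C, then given compound for 17 h at 37C; LiveBLAzer B/G FRET substrate was read after 1 h at room temperature.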

[16] = qHTS assay for small molecule activators of the heat shock response signaling pathway (AID 743210; active means well fitted activation curve with a large enough effect in the signal ratio in the repeat runs, with a control signal flat, not every such curve was filed as active; the % refers to the signal ratio; further: series mostly up to about 63 µM)
Procedure, shortened: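 Heat shock element–beta-lactamase HeLa reporter cells; qHTS with compounds for 5 h at 37 C; detection by FRET substrate fluorescence after 2.5 h at RT.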

[17] = biological target: Peroxisome proliferator-activated receptor delta (Homo sapiens) (UniProt Q03181); experiment: qHTS assay to identify small molecule antagonists of the peroxisome proliferator-activated receptor delta (PPARd) signaling pathway (AID 743215; active means well fitted inhibition curve with a large enough effect in the signal ratio in the repeat runs, not every such curve was filed as active; the % refers to the signal ratio;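 further: cells stimulated with agonist L165041 at 300 nM final during compound exposure; series mostly up to about 62 µM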)
Peroxisome proliferator-activated receptor delta (Homo sapiens), sequence (Q03181 whole entry, looked up): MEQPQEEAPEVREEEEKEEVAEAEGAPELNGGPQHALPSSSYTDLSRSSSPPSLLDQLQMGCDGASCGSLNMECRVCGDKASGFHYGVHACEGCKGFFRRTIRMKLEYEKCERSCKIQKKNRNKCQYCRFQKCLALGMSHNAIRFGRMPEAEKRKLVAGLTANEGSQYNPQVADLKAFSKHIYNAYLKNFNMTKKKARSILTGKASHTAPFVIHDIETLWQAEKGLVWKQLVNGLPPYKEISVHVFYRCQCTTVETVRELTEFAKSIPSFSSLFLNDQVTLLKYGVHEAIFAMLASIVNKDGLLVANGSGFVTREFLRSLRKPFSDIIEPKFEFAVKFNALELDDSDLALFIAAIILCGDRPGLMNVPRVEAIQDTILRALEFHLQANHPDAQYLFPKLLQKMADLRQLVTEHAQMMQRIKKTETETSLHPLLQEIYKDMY
Procedure, shortened: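 Agonist L165041 (300 nM final) added with compound to PPARd-bla HEK293H UAS-bla reporter cells; 17 h incubation at 37 C. Read-out: LiveBLAzer FRET substrate, 2 h at room temperature, fluorescence intensity.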

[18] = biological target: Bile acid receptor (Homo sapiens) (UniProt Q96RI1); experiment: qHTS assay to identify small molecule antagonists of the farnesoid-X-receptor (FXR) signaling pathway (AID 743217; active means well fitted inhibition curve with a large enough effect in the signal ratio in the repeat runs, not every such curve was filed as active; the % refers to the signal ratio)
Bile acid receptor (Homo sapiens), sequence (Q96RI1 whole entry, looked up): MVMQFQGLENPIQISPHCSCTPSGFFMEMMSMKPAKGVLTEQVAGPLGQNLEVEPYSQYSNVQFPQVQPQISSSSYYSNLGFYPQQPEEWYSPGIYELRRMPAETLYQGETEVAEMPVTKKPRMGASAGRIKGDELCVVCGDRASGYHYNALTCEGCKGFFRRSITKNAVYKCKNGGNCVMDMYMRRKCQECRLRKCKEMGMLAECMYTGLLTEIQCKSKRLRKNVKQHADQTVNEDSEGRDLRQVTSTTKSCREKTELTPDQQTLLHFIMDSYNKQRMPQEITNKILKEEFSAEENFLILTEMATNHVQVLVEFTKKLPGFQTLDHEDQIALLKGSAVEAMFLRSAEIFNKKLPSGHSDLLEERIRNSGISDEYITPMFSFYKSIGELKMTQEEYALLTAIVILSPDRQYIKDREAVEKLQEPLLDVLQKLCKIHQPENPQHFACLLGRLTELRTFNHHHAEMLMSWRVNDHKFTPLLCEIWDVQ
Procedure, shortened: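 Antagonist mode: chenodeoxycholic acid at 50 uM final stimulates a UAS-driven beta-lactamase reporter in HEK 293T FXR-bla cells during 16 h, 37C compound exposure. Read-out is FRET substrate fluorescence after 2 h at room temperature.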

[19] = biological target: Bile acid receptor (Homo sapiens) (UniProt Q96RI1); experiment: qHTS assay to identify small molecule agonists of the farnesoid-X-receptor (FXR) signaling pathway (AID 743220; active means well fitted activation curve with a large enough effect in the signal ratio in the repeat runs, not every such curve was filed as active; the % refers to the signal ratio)
Procedure, shortened: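 FXR-UAS-bla HEK 293T cells carrying a UAS-driven beta-lactamase reporter were plated for 5 h at 37C/5% CO2, then exposed to DMSO-dissolved Tox21 10K compounds for 16 h at 37C. A LiveBLAzer B/G FRET substrate was loaded for 2 h at room temperature before fluorescence reading.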

[20] = biological target: Peroxisome proliferator-activated receptor delta (Homo sapiens) (UniProt Q03181); experiment: qHTS assay to identify small molecule agonists of the peroxisome proliferator-activated receptor delta (PPARd) signaling pathway (AID 743212; calls by dose curve)
Procedure, shortened: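 Beta-lactamase reporter read by fluorescence (LiveBLAzer B/G FRET, 2 h, room temperature). Test agents, in DMSO, incubated at 37 C with PPARd-bla HEK293H cells.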

## CC1(C)[C@@H](O[C@H]2O[C@H](C(=O)O)[C@@H](O)[C@H](O)[C@H]2O[C@@H]2O[C@H](C(=O)O)[C@@H](O)[C@H](O)[C@H]2O)CC[C@]2(C)[C@H]3C(=O)C=C4[C@@H]5C[C@@](C)(C(=O)O)CC[C@]5(C)CC[C@@]4(C)[C@]3(C)CC[C@@H]12
[1]
  Potency: inactive
[2]
  Potency: inactive
[3]
  Potency: inactive
[4]
  Potency: inactive
[5]
  Potency: inactive
[6]
  Potency: inactive
[7]
  Potency: inactive
[8]
  Potency: inactive
[9]
  Potency: inactive
[10]
  Potency: inactive
[11]
  Potency: inactive
[12]
  outcome: inactive
[13]
  Potency: inactive

## OCC(O)CS (stereo not given)
[1]
  Potency: inactive
[3]
  Potency: inactive
[14]
  Potency: inactive
[15]
  Potency: inactive
[4]
  Potency: inactive
[5]
  Potency: inactive
[6]
  Potency: inactive
[7]
  Potency: inactive
[16]
  Potency: inactive
[8]
  Potency: inactive
[9]
  Potency: inactive
[17]
  Potency: inactive
[10]
  Potency: inactive
[11]
  Potency: inactive
[12]
  outcome: inactive
[13]
  Potency: inactive

## O=C1OC(=O)c2c(Cl)c(Cl)c(Cl)c(Cl)c21
[1]
  Potency: inactive
[2]
  Potency: inactive
[14]
  Potency: inactive
[15]
  Potency: inactive
[4]
  Potency: inactive
[5]
  Potency: inactive
[6]
  Potency: inactive
[7]
  Potency: inactive
[16]
  Potency: inactive
[8]
  Potency: inactive
[9]
  Potency: inactive
[17]
  Potency: inactive
[18]
  Potency: inactive
[10]
  Potency: inactive
[19]
  Potency: inactive
[11]
  Potency: inactive

## CCCCCCCCCCCC(=O)N(C)CC(=O)O
[1]
  Potency: inactive
[3]
  Potency: inactive
[14]
  Potency: 15 µM (active)
  activation: 0.467% [at 7.08 µM]
[15]
  ratio activity, negative = inhibition: 4.34% [at 5.95 µM]
[4]
  Potency: inactive
[5]
  activation: -3.99% [at 8.36 µM]
[6]
  Potency: inactive
[16]
  Potency: inactive
[8]
  activity change, negative = cytotoxicity: -1.87% [at 5.95 µM]
[20]
  activation: 0.0552% [at 5.95 µM]
[9]
  viability change, negative = cytotoxic: -8.19% [at 6.26 µM]
[17]
  ratio activity, negative = inhibition: -7.38% [at 6.26 µM]
[10]
  Potency: inactive
[11]
  Potency: inactive
[12]
  outcome: inactive
[13]
  activity change, negative = inhibition: 10.5% [at 6.95 µM]

## CC(C)(C)NC[C@H](O)COc1nsnc1N1CCOCC1
[1]
  Potency: inactive
[2]
  Potency: inactive
[3]
  Potency: inactive
[4]
  Potency: inactive
[5]
  Potency: inactive
[6]
  Potency: inactive
[16]
  Potency: inactive
[8]
  Potency: inactive
[9]
  Potency: inactive
[10]
  Potency: inactive
[11]
  Potency: inactive
[12]
  outcome: inactive
[13]
  Potency: inactive

## C=CC(=O)NCOCCCC
[1]
  Potency: inactive
[3]
  Potency: inactive
[14]
  Potency: inactive
[4]
  Potency: inactive
[6]
  Potency: inactive
[7]
  Potency: inactive
[16]
  Potency: inactive
[8]
  Potency: inactive
[9]
  Potency: inactive
[17]
  Potency: inactive
[10]
  Potency: inactive
[11]
  Potency: inactive
[12]
  outcome: inactive
[13]
  Potency: inactive

## CC(=O)C(C)C
[1]
  Potency: inactive
[3]
  Potency: inactive
[14]
  Potency: inactive
[15]
  Potency: inactive
[4]
  Potency: inactive
[5]
  Potency: inactive
[6]
  Potency: inactive
[16]
  Potency: inactive
[8]
  Potency: inactive
[9]
  Potency: inactive
[17]
  Potency: inactive
[10]
  Potency: inactive
[11]
  Potency: inactive
[12]
  outcome: inactive
[13]
  Potency: inactive

## CCCCCCCCO
[1]
  Potency: inactive
[2]
  Potency: inactive
[14]
  Potency: inactive
[15]
  Potency: inactive
[4]
  Potency: inactive
[5]
  Potency: inactive
[6]
  Potency: inactive
[7]
  Potency: inactive
[16]
  Potency: inactive
[8]
  Potency: inactive
[20]
  Potency: inactive
[9]
  Potency: inactive
[17]
  Potency: inactive
[10]
  Potency: inactive
[11]
  Potency: inactive
[12]
  outcome: inactive
[13]
  Potency: inactive

## O=C1CCCCCCCCCCC1
[1]
  Potency: inactive
[2]
  Potency: inactive
[14]
  Potency: inactive
[15]
  Potency: inactive
[4]
  Potency: inactive
[6]
  Potency: inactive
[7]
  Potency: inactive
[16]
  Potency: inactive
[8]
  Potency: inactive
[20]
  Potency: inactive
[9]
  Potency: inactive
[17]
  Potency: inactive
[10]
  Potency: inactive
[11]
  Potency: inactive
